SF-1 inh: blocks the human nuclear receptor SF-1. 65,000 tested, 0.55% active. Q13285. inhibition, % at 10 µM. CHO-K1 Gal4-SF-1 LBD luciferase reporter. AID 525;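 active means inhibition above the mean inhibition of all tested compounds plus 3 SD, cut at about 48% in these data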;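 further: 0% = SF-1 transfected cells with DMSO and 100% = mock-transfected cells lacking SF-1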
Target sequence (Q13285 whole entry, looked up, the tested form may be a part): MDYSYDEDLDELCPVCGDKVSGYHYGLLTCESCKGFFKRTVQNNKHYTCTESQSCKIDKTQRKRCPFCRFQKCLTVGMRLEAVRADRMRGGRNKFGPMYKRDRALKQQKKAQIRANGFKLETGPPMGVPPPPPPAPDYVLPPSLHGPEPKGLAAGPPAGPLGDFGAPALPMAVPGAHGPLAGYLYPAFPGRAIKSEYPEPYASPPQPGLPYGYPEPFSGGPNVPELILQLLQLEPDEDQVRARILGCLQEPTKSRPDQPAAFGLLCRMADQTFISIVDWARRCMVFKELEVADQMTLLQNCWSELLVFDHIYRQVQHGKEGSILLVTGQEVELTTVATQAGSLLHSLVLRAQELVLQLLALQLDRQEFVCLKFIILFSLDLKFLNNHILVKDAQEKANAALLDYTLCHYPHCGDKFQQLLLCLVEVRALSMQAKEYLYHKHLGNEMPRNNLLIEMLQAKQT
* marks the source's active call; other numbers are inactive results. The sample as a whole holds a higher share of hits than the screen did.

SMILES | SF-1 inh
COc1ccccc1OCC(=O)c1[nH]c(C)c(C(C)=O)c1C | 50*
Cc1nc2ccc(S(=O)(=O)NCC(=O)N3CCCCC3)cc2s1 | 3
C=CCn1c(NC)cc(=O)n(C)c1=O | -2
Cc1ccc(N(CC(=O)NC2CCCCCC2)S(=O)(=O)c2c(C)nn(C)c2C)cc1 | -5
Cc1c(C(=O)Nc2ccccc2)sc2nc(-c3ccccc3)cn12 | -54
CN=c1scc(C)n1/N=C/c1ccc(O)cc1O | 52*
CCOC(=O)Cn1nnc(-c2cccc(OC)c2)n1 | 6
Cn1c(SCC(=O)Nc2cc(=O)n(C)c(=O)n2C)nnc1-c1cccs1 | -6
Cc1cc(C)c2[nH]c(=O)c(C(c3nnnn3Cc3ccc4c(c3)OCO4)N3CCCCC3)cc2c1 (stereo not drawn) | 12
Cc1nnc(SCC(=O)NC(C)(C)C)n1CCc1ccccc1 | -6
Cc1oc(-c2ccc3c(c2)OCCO3)cc1C(=O)O | 81*
Cc1cccc(-n2ncc3c(N(C)C4CCCCC4)ncnc32)c1 | 77*
CCC1CCCCN1C(=O)C1CC(c2cc(Cl)c(OC)cc2OC)=NO1 (stereo not drawn) | -27
COC(=O)C(C)Sc1nc2c(cnn2-c2ccccc2)c(=O)[nH]1 (stereo not drawn) | -7
O=C(CN(CC1CCCO1)C(=O)CCC(=O)Nc1ccccn1)NCC1CCCO1 (stereo not drawn) | 0
Cc1cc(OC(=O)N2CCOCC2)cc(C)c1Cl | -3
COCCn1c(C)cc(C(=O)COC(=O)c2ccc3ncsc3c2)c1C | -52
C/C(=N\O)C(C)/[N+]([O-])=C/c1nc(C)c(C)n1O (stereo not drawn) | 2
CC1CCCCN1CCNC(=O)CN1C(=O)COc2ccccc21 (stereo not drawn) | 7
Cn1c(SCC(=O)NCc2ccc3c(c2)OCO3)nnc1-c1cccs1 | -14
CCCCCCNc1c(C(=O)OCC)c(=O)[nH]c2ccccc12 | 3
c1ccc(-n2ncc3c(NCCN4CCCCC4)ncnc32)cc1 | -69
Cc1cc(C)n(-c2nc(NC(C)C)nc(NC(C)C)n2)n1 | 53*
COCCn1c(C)cc(C(=O)COC(=O)c2n[nH]c3ccccc23)c1C | 67*
C=CCn1c(SCC(=O)c2cccs2)nnc1-c1cccc(OC)c1 | 4
SMILES | SF-1 inh
CCNC(=O)NC(=O)COc1ccccc1C#N | -54
COc1ccc(-c2cc(C(=O)N3CCN(c4ccccn4)CC3)c3ccccc3n2)cc1 | -90
CC(CN1CCNCC1)(NS(=O)(=O)c1ccccc1)c1ccccc1 (stereo not drawn) | -10
Cc1csc(NC(=O)Cc2nn(C)c(=O)c3ccccc23)n1 | 54*
CCCCN(CCCC)Cc1ccc(N)cc1 | -11
CCCn1c(C)cc(C(=O)CN2C(=O)c3ccccc3C2=O)c1C | -65
COCCNc1nc2c(c(=O)n(C)c(=O)n2C)n1Cc1cccc(C)c1 | -2
COc1ccc(OC)c(NC(=O)CCN2CCCC(C)C2)c1 (stereo not drawn) | -1
c1ccc(Cn2c(-c3ccco3)nc3nc4ccccc4nc32)cc1 | -82
Cc1nn(Cc2c(Cl)cccc2Cl)c(C)c1NC(=O)c1cc(C(C)C)on1 | -19
O=C(C(Cc1ccccc1)N1C(=O)C2C3C=CC(C3)C2C1=O)N1CCCCC1 (stereo not drawn) | 1
COc1cccc(C2CC(c3ccc(Cl)cc3)Nc3nc(N)nn32)c1 (stereo not drawn) | 1
C/C(N)=C(/C#N)C(=O)CSc1nnc(Nc2cccc(C)c2)s1 | -69
CC(C)N(C(=O)Cn1cnc2c(cnn2-c2ccccc2Cl)c1=O)C(C)C | -1

Assay outcomes from PubChem BioAssay.
